Records with an inconclusive call do not appear. A number with no mark means an inactive call. Active and inactive are the calls of the source. Calls come from the whole dose curve; as a rule, active = well fitted activation curve with a large enough effect in the repeat runs; inconclusive = weak or mixed curves; inactive = no such curve, though single readings can be large or run the other way. Starred links: 1 amine or outer side, 2 acyl side, 3 side chain; linkers in the order of their positions; H or OH if unused. Positions of bridges follow the written chain, without caps; N, C: chain ends. Non-standard residues stand in square brackets, D forms with d. Residues, ends and D or L forms follow the SMILES beside them. *: point of attachment. X5 = NC1=N[C@@H]([C@H](N[*:1])C(=O)[*:2])C[C@H](O)N1; ΔAla(Z-3-ureido) = NC(=O)N/C=C(\N)C(=O)O; β3hOrn = NCCC[C@H](N)CC(=O)*; Orn = NCCC[C@H](N)C(=O)O; Dap = NC[C@H](N)C(=O)O; Mpa = O=C(O)CCS
What follows are compounds tested against Aryl hydrocarbon receptor (Homo sapiens) (UniProt P35869) (assay: qHTS assay to identify small molecule that activate the aryl hydrocarbon receptor (AhR) signaling pathway (AID 743085; note: nearly all actives have a fitted effect of over 15% in size;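 for activation: HG2L7.5c1 human HepG2 liver cells with stably integrated DRE-driven firefly reporter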)). Details: HepG2 AhR-luc (HG2L7.5c1), luciferase, 24 h; series mostly up to 70.3 µM; activation: at the top concentration.
Method in brief: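 Luminescence read-out: ONE-Glo reagent, 30 min at room temperature, in HG2L7.5c1 HepG2 reporter cells treated 24 h at 37C. Viability was measured beforehand by CellTiter-Fluor fluorescence after 30 min at 37C.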
% is set by controls: 0 for no effect and ±100 for the full control effect; potency is the fitted concentration of half-maximal effect.

Aryl hydrocarbon receptor (Homo sapiens), sequence (P35869 whole entry, looked up): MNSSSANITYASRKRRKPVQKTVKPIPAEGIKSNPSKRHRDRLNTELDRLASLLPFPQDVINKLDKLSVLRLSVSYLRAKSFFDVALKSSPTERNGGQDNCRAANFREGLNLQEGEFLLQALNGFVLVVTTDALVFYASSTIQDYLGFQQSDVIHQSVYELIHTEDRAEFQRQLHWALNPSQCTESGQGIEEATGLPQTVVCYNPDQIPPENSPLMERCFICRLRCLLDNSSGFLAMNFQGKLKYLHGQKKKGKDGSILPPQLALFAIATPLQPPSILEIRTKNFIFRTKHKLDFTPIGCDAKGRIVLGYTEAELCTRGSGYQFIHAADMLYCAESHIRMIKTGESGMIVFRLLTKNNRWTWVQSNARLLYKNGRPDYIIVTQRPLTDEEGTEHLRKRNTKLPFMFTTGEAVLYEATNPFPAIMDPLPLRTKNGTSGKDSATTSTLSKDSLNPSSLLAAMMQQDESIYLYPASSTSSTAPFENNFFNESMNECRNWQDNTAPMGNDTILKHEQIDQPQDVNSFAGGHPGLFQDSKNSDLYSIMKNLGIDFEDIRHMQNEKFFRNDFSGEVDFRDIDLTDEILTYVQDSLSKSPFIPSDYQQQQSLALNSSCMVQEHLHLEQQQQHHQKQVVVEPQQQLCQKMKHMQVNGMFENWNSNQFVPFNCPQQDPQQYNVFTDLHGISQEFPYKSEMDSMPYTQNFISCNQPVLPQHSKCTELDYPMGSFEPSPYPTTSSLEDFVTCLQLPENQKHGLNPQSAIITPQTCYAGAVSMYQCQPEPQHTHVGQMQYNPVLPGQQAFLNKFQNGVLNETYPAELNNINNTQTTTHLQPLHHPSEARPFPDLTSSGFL

SMILES | activation | Potency
CC(=O)[C@@]1(O)CC[C@H]2[C@@H]3C=C(Cl)C4=CC(=O)[C@@H]5C[C@@H]5[C@]4(C)[C@H]3CC[C@@]21C | -0.0061% | 
CCCCC(F)(F)[C@@]1(O)CC[C@H]2[C@@H](CC(=O)[C@@H]2CCCCCCC(=O)O)O1 | -2.93% | 
CCCCCCCCCCCCCCCC(=O)O[C@@H]1CC(C)=C(/C=C/C(C)=C/C=C/C(C)=C/C=C/C=C(C)/C=C/C=C(C)/C=C/C2=C(C)C[C@@H](OC(=O)CCCCCCCCCCCCCCC)CC2(C)C)C(C)(C)C1 | -0.227% | 
O=C(CCCN1CCC(n2c(=S)[nH]c3ccccc32)CC1)c1ccc(F)cc1 |  | 11.9 µM (active)
CN1CCN(C2=Nc3ccccc3Cc3ccccc32)CC1 | -1.02% | 
C[C@@H]1C/C=C/C=C/C=C/C=C/[C@H](O[C@@H]2O[C@H](C)[C@@H](O)[C@H](N)[C@@H]2O)C[C@@H]2O[C@](O)(C[C@@H](O)C[C@H]3O[C@@H]3/C=C/C(=O)O1)C[C@H](O)[C@H]2C(=O)O | 1.33% | 
O=C(O[C@H]1CN2CCC1CC2)N1CCc2ccccc2[C@@H]1c1ccccc1 | -3.04% | 
CC(CC(c1ccccc1)c1ccccc1)NC(C)(C)C (stereo not drawn) | -1.66% | 
O=C(OCCO)c1ccccc1O | -3.16% | 
CCOc1ccc(N=C(C)Nc2ccc(OCC)cc2)cc1 | 2.77% | 
CC1=C(C(=O)OCCN(Cc2ccccc2)c2ccccc2)C(c2cccc([N+](=O)[O-])c2)C(P2(=O)OCC(C)(C)CO2)=C(C)N1 (stereo not drawn) | 4.41% | 
NCCCNCCCCNC(=O)C(O)NC(=O)CCCCCCN=C(N)N (stereo not drawn) | 6.26% | 
CCOc1ccc(C[C@H]2NC(=O)CCSSC[C@@H](C(=O)N3CCC[C@H]3C(=O)N[C@@H](CCCN)C(=O)NCC(N)=O)NC(=O)[C@H](CC(N)=O)NC(=O)[C@H]([C@@H](C)O)NC(=O)[C@H]([C@@H](C)CC)NC2=O)cc1 ([Mpa][dY](Et)ITNCP[Orn]G-NH2; disulfide 1-6) | -2.03% | 
CN(C)CCOc1ccccc1Cc1ccccc1 (tested in a mixture with another compound) | 6.26% | 
CCOC(=O)CN[C@@H](C(=O)N1CC[C@H]1C(=O)NCc1ccc(/C(N)=N/O)cc1)C1CCCCC1 | -2.79% | 
CCCCCCCN(CC)CCCC(O)c1ccc(NS(C)(=O)=O)cc1 (stereo not drawn) | -0.0518% | 
CCCCC(=O)OCC(=O)[C@]1(O)Cc2c(O)c3c(c(O)c2[C@@H](O[C@H]2C[C@H](NC(=O)C(F)(F)F)[C@H](O)[C@H](C)O2)C1)C(=O)c1c(OC)cccc1C3=O | 2.14% | 

SMILES | activation | Potency
CCOC(=O)[C@H](CCc1ccccc1)N[C@@H](C)C(=O)N1CC2(C[C@H]1C(=O)O)SCCS2 | -0.264% | 
CC#CCC(C)[C@H](O)/C=C/[C@@H]1[C@H]2C/C(=C/CCCC(=O)O)C[C@H]2C[C@H]1O (stereo partly drawn) | 11.4% | 
CCC(=O)OCC(=O)[C@@]1(OC(=O)CC)[C@@H](C)C[C@H]2[C@@H]3CCC4=CC(=O)C=C[C@]4(C)[C@@]3(F)[C@@H](O)C[C@@]21C | 13.2% | 
CN1CCN(CCC=C2c3ccccc3Sc3ccc(S(=O)(=O)N(C)C)cc32)CC1 | 1.15% | 
C/C=C(/CC[C@@H](C)[C@H]1CC[C@H]2C3=CC[C@H]4[C@H](C)[C@@H](O)CC[C@]4(C)[C@H]3CC[C@]12C)C(C)C | -1.7% | 
C=C[C@]1(C)C[C@@H](OC(=O)CSCCN(CC)CC)[C@]2(C)[C@H](C)CC[C@]3(CCC(=O)[C@H]32)[C@@H](C)[C@@H]1O | -0.628% | 
CN[C@@H]1[C@@H](O)[C@@H](O[C@@H]2[C@@H](O)[C@H](OC3OC(CN)=CCC3N)[C@@H](N)C[C@H]2N)OC[C@]1(C)O (stereo partly drawn) | -0.788% [at 32.5 µM] | 
CCOC(=O)Cc1cccc(-c2cc(CCCCCCc3ccc(O[C@H]4O[C@H](COC(C)=O)[C@@H](OC(C)=O)[C@H](OC(C)=O)[C@@H]4OC(C)=O)c(-c4cccc(CC(=O)OCC)c4)c3)ccc2O[C@H]2O[C@H](COC(C)=O)[C@@H](OC(C)=O)[C@H](OC(C)=O)[C@@H]2OC(C)=O)c1 | 7.16% | 
CCCCOC(=O)C(=O)Nc1cccc(-c2nn[nH]n2)c1 | -1.81% | 
CC(C)(C)C1(O)CCN2CC3c4ccccc4CCc4cccc(c43)C2C1 (stereo not drawn) | 7.23% | 
NCCC(=O)[N-][C@@H](Cc1cnc[nH]1)C(=O)O.[Zn] | -1.56% | 
COc1ccc(CNCC(O)COc2ccc3[nH]c(=O)ccc3c2)cc1OC (stereo not drawn) | -0.341% | 
c1cnc2cc3c(cc2n1)[C@@H]1CNC[C@H]3C1 | 3.26% | 
CCC(=O)OCC(=O)[C@@]1(OC(=O)CC)[C@H](C)C[C@H]2[C@@H]3CCC4=CC(=O)C=C[C@]4(C)[C@@]3(F)[C@@H](O)C[C@@]21C | 7.09% | 
NCCC[C@H](N)CC(=O)N[C@H]1CNC(=O)[C@H]([C@H]2C[C@H](O)NC(N)=N2)NC(=O)/C(=C/NC(N)=O)NC(=O)[C@H](CO)NC(=O)[C@H](CO)NC1=O (β3hOrn-[Dap]SS[ΔAla(Z-3-ureido)][X5]; lactam 1-C) | -0.132% | 
CC(=O)[C@@]1(O)CC[C@H]2[C@@H]3C=C(Cl)C4=CC(=O)CC[C@]4(C)[C@H]3CC[C@@]21C | -1.57% | 

— PubChem BioAssay (Tox21)
